Read-outs that look alike come from different tables or passages of the source. Among all 13,000 compounds or so, about 3,200 (25%) showed an effect of 50% or more. The list shows a part of the results.
Test system: P. falciparum stage V gametocytes
Design: BacTiter-Glo ATP luminescence viability of purified stage V gametocytes in 384-well plates, per cent inhibition versus DMSO
Details: 48 h, 5 µM, inhibitor

COc1cc(Cc2cnc(N)nc2N)c2ccsc2c1OC [TCMDC-137762]
% Inhibition: -4.679%

CC(C)(CNCc1ccc(C(F)(F)F)cc1)c1nc(-c2ccc(Cl)c(O)c2)c(-c2ccncc2)[nH]1 [TCMDC-140689]
% Inhibition: 22.22%

CN1CCN(c2cccc(Nc3nccc(NCC(O)c4ccccc4)n3)c2)CC1 (stereo not drawn) [TCMDC-136468]
% Inhibition: 11.64%

Cn1cccc1CCNCc1ccc(-c2cccc(-c3nc4cc(F)ccc4[nH]3)c2)cc1.O=C(O)C(F)(F)F [TCMDC-132684]
% Inhibition: 7.89%

COc1cc(C)ccc1S(=O)(=O)N1CCCCC(c2ccc(C(F)(F)F)cc2)=N1 [TCMDC-134533]
% Inhibition: 19.73%

CC(OC(=O)c1ccc(C(=O)NCC2CC2)cc1)C(C)(C)C (stereo not drawn) [TCMDC-138180]
% Inhibition: 11.69%

COc1ccccc1N1CCN(CCCCNC(=O)c2ccc(NC(=O)c3ccc(C(F)(F)F)cc3)cc2)CC1 [TCMDC-138110]
% Inhibition: -20.18%

CCN(CCN(C)C)Cc1ccc(-c2ccc(NS(=O)(=O)c3cccc(Cl)c3)cc2)cc1 [TCMDC-136601]
% Inhibition: 2.097%

O=C(Nc1ccc2ccccc2c1)c1ccc(CN2CCC(Cc3ccccc3)CC2)cc1 [TCMDC-123818]
% Inhibition: 92.78%

Cc1cc(N2CCCC2)nc(Nc2ccc(NC(=O)c3ccco3)cc2)n1 [TCMDC-124965]
% Inhibition: -16.57%

CCN(CC)c1nc(Nc2cc(C)ccc2C)nc(Nc2ccccc2O)n1 [TCMDC-125766]
% Inhibition: -38.82%

CN1CCN(CCCN(Cc2ccc(-c3cccc(CNCc4ccc5c(c4)OCO5)c3)cc2)C(=O)NCCc2ccccc2)CC1 [TCMDC-140947]
% Inhibition: 67.47%

CCN(CC)c1cc(C)c2cc(NC(=O)c3cc(=O)c4ccccc4o3)ccc2n1 [TCMDC-123592]
% Inhibition: 0.01985%

Oc1ccc2[nH]cc(C3CCN(CCC(c4ccccc4)c4ccccc4)CC3)c2c1 [TCMDC-139017]
% Inhibition: -54.72%

O=C(NCCCCCN1CCC(c2ccc(O)cc2)CC1)c1ccc(-c2ccccc2)cc1 [TCMDC-139196]
% Inhibition: -56.25%

O=C(NCCN1CCCC1)c1cccc(Nc2nccc(Nc3ccc(Oc4ccccc4)cc3)n2)c1 [TCMDC-138602]
% Inhibition: -15.16%

COc1cccc(C(=O)NCCc2cccc(Cl)c2)c1OCc1ccccc1 [TCMDC-141235]
% Inhibition: -13.17%

CC(=O)Nc1cccc(C(=O)Nc2cccc(-c3ccc(-c4nc5ccc(F)cc5[nH]4)cc3)c2)c1 [TCMDC-132139]
% Inhibition: -25.67%

CC(C)Nc1cc(C(=O)N[C@@H](Cc2ccccc2)[C@H](O)CNC2CCOCC2)c(F)c(N2CCCCS2(=O)=O)c1 [TCMDC-135541]
% Inhibition: -18.96%

COc1ccc(CNC2CCN(C)CC2)cc1-c1ccc(S(=O)(=O)NCc2ccccc2)s1 [TCMDC-132253]
% Inhibition: 85.45%

CCc1ccc(C(=O)NC(=O)c2ccccc2O)cc1 [TCMDC-123479]
% Inhibition: 19.58%

CN1CCCC(CN2CCN(Cc3ccc(-c4ccc(-c5nc6ccc(F)cc6[nH]5)cc4)cc3)CC2)C1 (stereo not drawn) [TCMDC-133908]
% Inhibition: 90.06%

COc1cc2nc(N3CCN(C(=O)c4ccc(N(C(=O)OC(C)(C)C)C(=O)OC(C)(C)C)cc4)CC3)nc(N)c2cc1OC [TCMDC-131899]
% Inhibition: 9.334%

CCOC(=O)C(NC(=O)c1ccc([N+](=O)[O-])o1)C(C)C (stereo not drawn) [TCMDC-131607]
% Inhibition: 14.28%

CCNc1cc(C(=O)N[C@@H](Cc2ccccc2)[C@H](O)CNC(C)(C)CCCC(C)C)cc(N2CCCCS2(=O)=O)c1 [TCMDC-135211]
% Inhibition: 24.29%

CCCC(C)Nc1nc(C)cc(N[C@@H](CC(C)C)C(=O)NCCc2ccccc2)n1 (stereo partly drawn) [TCMDC-134769]
% Inhibition: -46.8%

Cc1[nH]c2cc(Cl)ccc2c1C1=CCN(CCCCC2(C)C(=O)Nc3ccccc32)CC1 (stereo not drawn) [TCMDC-140945]
% Inhibition: -53%

CN1CCC[C@H]1COc1ccc(CN2CC[C@H](NC(=O)c3ccc(Cl)c(Cl)c3)C2)c2ccccc12 [TCMDC-140270]
% Inhibition: 22.59%

CC(C)CNCc1cccc(-c2cccc(CN(CCCN3CCN(C)CC3)C(=O)NC3CCCCC3)c2)c1 [TCMDC-140633]
% Inhibition: 106.9%

CC1(C)N=C(N)N=C(N)N1OCCCCOc1ccc(Cl)cc1C1CCCCC1 [TCMDC-131659]
% Inhibition: 106.8%

CN(CCN1CCC(c2c[nH]c3ccccc23)CC1)c1ccc(-c2nc3cc(Cl)c(Cl)cc3[nH]2)cc1 [TCMDC-139373]
% Inhibition: 50.88%

COc1ccc2ncc(F)c(CCN3CC(O)C(CNCc4nc5c(cc4Cl)OCC(=O)N5)C3)c2n1 (stereo not drawn) [TCMDC-136079]
% Inhibition (% Inhibition): 2.766%

O=C(NC1CCC(N2CCC(c3ccccc3C(F)(F)F)CC2)CC1)c1cc2ccccc2[nH]1 (stereo not drawn) [TCMDC-132895]
% Inhibition: -39.86%

CSc1ccc(CN2CCC(NC(=O)c3ccc(-c4ccc(N(C)C)cc4)s3)CC2)cc1 [TCMDC-134342]
% Inhibition: -80.35%

CCOC(=O)c1ccc(NC(=O)Nc2cccc(-c3ccc(-c4nc5ccc(C(F)(F)F)cc5[nH]4)cc3)c2)cc1 [TCMDC-133261]
% Inhibition: -31.99%

CC(C)c1ccc(NC(=O)c2ccc(C(=O)NC3CCN(CC4CCCCC4)C3)cc2)cc1 (stereo not drawn) [TCMDC-136743]
% Inhibition: -27.55%

CC(=O)c1ccccc1OCCSc1nnc(Cc2cccs2)n1C1CCCCC1 [TCMDC-123554]
% Inhibition: -19.51%

CN(Cc1ccccc1)C1CCCN(c2cc(NC(=O)c3cccs3)ccn2)C1 (stereo not drawn) [TCMDC-135007]
% Inhibition: -39.99%

CN1CCCN(Cc2cccc(-c3cccc(NS(=O)(=O)c4cccc5cccnc45)c3)c2)CC1 [TCMDC-136482]
% Inhibition: 22.96%

CC(=O)Nc1ccc(CN(Cc2ccc(F)cc2)Cc2cccc(Oc3ccccc3)c2)cc1 [TCMDC-140033]
% Inhibition: -16.62%

O=C(O)C(F)(F)F.OCC1CCN(Cc2ccc(-c3ccc(-c4nc5cc(C(F)(F)F)ccc5[nH]4)s3)cc2)CC1 [TCMDC-133120]
% Inhibition: 54.7%

CC1CCN(CC[C@H]2CCCN2S(=O)(=O)c2cccc(NC(=O)c3ccc(-c4ccc(Cl)cc4)o3)c2)CC1 [TCMDC-141078]
% Inhibition: -28.73%

CN(C)c1ccc(-c2csc(C(=O)NCC3CCN(Cc4ccc(C(C)(C)C)cc4)C3)c2)cc1 (stereo not drawn) [TCMDC-134449]
% Inhibition: 80.7%

CCCCCN1CCC(NC(=O)c2ccc(C(=O)Nc3ccc(C(C)C)cc3)cc2)CC1 [TCMDC-136751]
% Inhibition: 8.673%

COc1ccc2nccc([C@@H](O)CN3CCC(NCc4ccc(OC)c(NC=O)c4)CC3)c2c1 [TCMDC-141568]
% Inhibition: 1.46%

Source: paper PMC4552634, “A New Set of Chemical Starting Points with Plasmodium falciparum Transmission-Blocking Potential for Antimalarial Drug Discovery” (PLoS ONE, 2015)
